Screening data: PubChem BioAssay, University of Kansas High Throughput Screening Laboratory
The full list was thinned out, with hits kept by preference.
Pf apPOL inh = Pf-apPOL DNA polymerase inhibition | Recombinant Pf-apPOL, molecular beacon fluorescence, 1.5 h | inhibition, % at 10 µM | 0.25% of 210,000 active | AID 1794808
mHTT-CaM PPI inh = mHTT-calmodulin interaction abrogation; P42858; AlphaScreen His-mHTT/GST-CaM binding, luminescence; inhibition, % at 15 µM; 3.6% of 190,000 active; AID 1671202;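 further: 0% = both proteins with DMSO and 100% = one protein alone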
Active calls of the source: *; nt = not tested or not shown. No stated cut-off is given here; in the data, active means inhibition above about 50%; inactive means the rest.

SMILES | Pf apPOL inh | mHTT-CaM PPI inh
O=C(Cc1csc(NC(=O)c2ncccn2)n1)NCc1ccccc1Cl | -17.8 | 98.3*
Cc1ccc2c(Nc3cc(F)cc(F)c3)c(C(=O)N3CCOCC3)cnc2n1 | 0.2 | -3.1
Cc1ccc(C(C[N+](=O)[O-])c2c(O)cc(C)oc2=O)cc1 (stereo unspecified) | -3.9 | 4.0
COc1ccc(OCC2c3cc(OC)c(OC)cc3CCN2C(=O)c2c(F)cccc2F)cc1 (stereo unspecified) | 82.1* | 30.0
COc1ccccc1CNC(=O)c1cnn2c(C)c(Cc3cccc(Br)c3)c(C)nc12 | -10.6 | 6.0
Cc1ccc(OCC(=O)N2CCN(c3nc(CN4CCCCC4)cs3)CC2)cc1 | 0.8 | 38.4
O=C(NCc1ccccc1)/C(=C\c1ccccc1)NC(=O)c1ccc(Br)o1 | -5.9 | -3.3
Nc1c(Cl)cc(Cl)cc1[N+](=O)[O-] | -3.8 | 2.4
CNc1cc(Nc2ccccc2)c2c3c(onc13)-c1ccccc1C2=O | 0.0 | 98.0*
Cc1ccc(-n2c(=O)n(C(C)C)c(=O)c3c2ncn3C(C)C)cc1 | -0.2 | 2.4
O=C(c1ccncc1)N1CCC(n2nc(-c3ccsc3)ccc2=O)CC1 | -6.1 | 15.6
COc1ccccc1NC(=O)c1cc2c(n1C)CCN(Cc1ccc(C)cc1)C2 | -3.9 | 24.9
O=C(c1ccc([N+](=O)[O-])cc1Cl)N1CCc2ccccc21 | 2.8 | 9.8
CCOc1ccccc1N1CCN(Cc2cc3c(cc2[N+](=O)[O-])OCO3)CC1 | -2.2 | 51.0*
N#Cc1nc2c(-c3nc4ccccc4[nH]3)c(N)n(Cc3ccco3)c2nc1C#N | -0.6 | 38.0
O=C(CCNc1cccc(F)c1)c1cccc([N+](=O)[O-])c1 | 2.8 | 16.0
CC(=O)Nc1ccc(C(=O)CSc2nc(C)cc(=O)[nH]2)cc1 | -0.6 | 0.9
O=C(CCc1ccccc1)Nc1ccccc1C(=O)Nc1ccccc1 | -12.4 | -3.9
CCCC1(C)N=C(c2ccc(OCC)cc2)CC(c2ccccc2O)N1 (stereo unspecified) | -3.2 | 17.0
O=C1CCC[C@@H]2[C@@H](Cc3ccccc3)[C@@H](Nc3ccccc3)C[C@@H]3CCN1[C@@H]32 | -4.6 | 70.3*
OCCCn1c(-c2ccc(Cl)s2)csc1=Nc1ccccc1 | 19.1 | 41.0
Cc1cc2ncn(CC(O)COc3c(C)cccc3C)c2cc1C (stereo unspecified) | -6.0 | 46.4
O=C(Cc1ccccc1F)N1CCCC(c2ccnc(Nc3ccccc3)n2)C1 (stereo unspecified) | -1.9 | 85.6*
O=C(c1ccccc1)N1CCN(c2nc(-c3ccc([N+](=O)[O-])cc3)cs2)CC1 | -5.6 | 2.1
Cc1ccc2c(c1)NC1(CCN(C(=O)c3ccc(F)cc3)CC1)c1cccn1-2 | -4.8 | 87.1*
SMILES | Pf apPOL inh | mHTT-CaM PPI inh
COc1ccc(-c2c(C)oc3cc(O)ccc3c2=O)cc1OC | -4.7 | 3.4
Cc1ccc(C(=O)N2CCC(CCNS(=O)(=O)c3cccc(C#N)c3)CC2)cc1 | -3.7 | 50.4*
O=C(NCCCN1CCCC1)C1CCc2sc(C(=O)N3CCCC3)cc2C1 (stereo unspecified) | 0.8 | 5.0
CCC(C)Nc1nc(C)nc2c1c(C)nn2-c1ccccc1 (stereo unspecified) | 1.5 | 99.3*
CCOc1ccccc1NC(=O)c1c(NCc2ccncc2)sc2c1CCCC2 | -14.7 | 53.0*
Cc1ccc(O)c(N=Cc2cc(I)ccc2O)c1 | 5.2 | 63.0*
O=C1N/C(=C/c2ccc(-c3cccc([N+](=O)[O-])c3)o2)C(=O)N1Cc1ccc(Cl)cc1 | -3.6 | 16.0
Cc1ccc(-c2c(C#N)c(N)n3c(nc4ccccc43)c2C#N)cc1 | 10.0 | -3.0
O=C(O)c1cc2ncccn2n1 | 51.5* | -1.0
O=C(Cc1ccc(Cl)cc1)N1CCC(COc2ccccc2C(=O)N2CCCC2)CC1 | -1.0 | 27.4
CCN1C(=Cc2c3ccccc3cc[n+]2CC)C=Cc2ccccc21 | 0.1 | 63.0*
COc1ccc2c(N3CCC(C(=O)Nc4ccc(C)c(F)c4)CC3)c(C#N)cnc2c1 | -0.2 | -2.4
O=C(NC(Nc1ccc(Cl)cc1Cl)C(Cl)(Cl)Cl)c1ccco1 (stereo unspecified) | 9.5 | 51.0*
NNC(=O)CCn1nnc(-c2cccc(Cl)c2Cl)n1 | -8.6 | nt
CCOc1ccc(CNC(=O)C2CC(=O)N(c3ccc(F)c(Cl)c3)C2)cc1OC (stereo unspecified) | -7.1 | 4.0
O=C(C1CCOC1)N1CCC(CCOc2cccc(F)c2)CC1 (stereo unspecified) | -0.2 | -7.1
O=C(Cc1csc(NC(=O)C2CCCC2)n1)Nc1nc(-c2cccnc2)cs1 | -8.7 | -17.0
Cn1cnnc1SCC(=O)c1cccs1 | 98.4* | -4.7
Nc1ccc2nc(C(F)(F)F)[nH]c2c1 | nt | -0.9
Cc1cc(I)c(O)c(C=Nc2cc(C)ccc2O)c1 | -5.6 | 45.0
Cc1n[nH]c(C)c1Sc1ccccc1N=Cc1ccc(C(=O)O)cc1 | -2.9 | 2.0
COc1cc(NC(=O)Nc2ccc(Cl)c(Cl)c2)cc(OC)c1OC | -5.0 | 18.1
COc1cccc(C(=O)N2CCN=C2SCc2cccc(F)c2)c1OC | 59.1* | -20.3
NC1=NC(=Nc2ccccc2)c2ccccc21 | -2.2 | 3.2
O=C(NCC(O)c1ccc(C(F)(F)F)cc1)C(c1ccccc1)c1ccccc1 (stereo unspecified) | -5.8 | 86.2*
SMILES | Pf apPOL inh | mHTT-CaM PPI inh
COc1ccc(OC)c(NC(=O)c2c(NC(=O)c3ccccc3F)sc3c2CCCC3)c1 | -23.5 | -4.5
COc1cccc(CC(=O)N2CCC3(CC2)NC(=O)N(Cc2ccc(C)cc2)C3=O)c1 | -1.9 | 14.1
CC1(C)Cc2nc3sc(C(=O)O)c(N)c3cc2CS1 | 0.5 | 51.0*
CC(=O)c1ccc(NC(=O)CN2CCC(c3nc(-c4cccc(C)c4)no3)CC2)cc1 | 3.8 | 5.3
Cc1nnsc1C(=O)NCc1csc(-c2cccs2)n1 | -17.3 | nt
O=C(O)C1C2C=CC(O2)C1C(=O)Nc1ccc2c(c1)OCO2 (stereo unspecified) | -3.8 | 11.4
O=C(c1ccsc1)N1CCN(c2nnc3c(Cl)cccn23)CC1 | -1.3 | 32.0
Cc1ccc(Cc2c(C)nc3c(C(=O)NC4CCCC4)c[nH]n3c2=O)cc1 | 6.5 | 75.0*
O=C(NCCCN1CCN(c2ccccc2F)CC1)C1CCCN(c2ccncc2)C1 (stereo unspecified) | 10.4 | -6.4
COc1ccc(NC(=O)c2c(NC(=O)c3cccnc3)sc3c2CCC3)cc1 | 2.5 | 0.0
O=C(Cc1cc(-c2cccs2)on1)Nc1ccc(F)c(Cl)c1 | -2.1 | -15.2
Nc1nccnc1C(=O)NN=Cc1ccco1 | 22.7 | nt
CCCCNC(=O)[C@@H]1CC=C[C@@H]2CCN(Cc3ccc(Cl)c(Cl)c3)C(=O)[C@@H]21 | -14.9 | 24.8
Cc1cccc(C2c3cccn3CCN2C(=O)CC(=O)NC(C)C)c1 (stereo unspecified) | 0.6 | 39.7
O=C1CCCC2=C1C(c1cccnc1)Nc1ccc(C(=O)c3ccccc3)cc1N2 (stereo unspecified) | -1.5 | 9.9
